The assay concerns VDR:RXRa (NR concentration 270 nM, RXRa partner concentration 90 nM). Kind of assay: PBM binding z-score (relative to random genomic background probes); higher = stronger binding; sequences stand for … in GC…GCGATTGACAGCGTAGAATGAAGG
Here is the method: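 Protein-binding microarray (Agilent 4x180K custom design, double-stranded 60-nt probes: 5' GC cap, 34-nt variable region, 24-nt constant primer region; full probe sequence given). Purified or IVT nuclear receptor:RXRα heterodimers (3:1 NR:RXRα, mostly 270:90 nM) or homodimers were incubated for 1 h in PBS with 2% milk and no ligand, then detected with Alexa488 antibodies. Fluorescence from o1-orientation probes (~5 replicates averaged) was converted to z-scores against 500 random hg19 background probes. Variable regions are seed direct-repeat (DR0–DR5) sites, all their single-nucleotide variants and half-site ablations.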
In turn, ACTAGCCGGCCAAGGGTCACTCAAGATTAGTCCG yielded a PBM binding z-score of 2.59.
For the sequence CCTGCTAGGTCAATAGTCAGCTAAAGCAGCTCGC, the PBM binding z-score worked out at 0.487.
In turn, CGTCCAAGGTCAAGGTAAGTGAAAGAGACTCGAA yielded a PBM binding z-score of 3.76.
Consider CCTACTGTGCCAAGGTCATTGATCAGTCAAAGCA, for which the PBM binding z-score came to 3.52.
As to TAACCTAGGTCATGCGGGCCAGTATAGTGTCGGC, the PBM binding z-score was determined as 3.55.
With GCTTGTTGGTCAGTAAAAGGTCACACACCGGTCG, the PBM binding z-score stood at 3.86.
CGTCCAAGGTCAAAGTCAGTGAAAGAGACTCGAA came in with a PBM binding z-score of 3.77.
The result for AGAACGAGGGCACTCTGAGTTGATAGCAGAGTAG reads 1.88; that for TCGAGTAGGTTAGACGGGGCATTCAGCCAACATA, 1.29.
As for TATACAGGGTCAACGGCCAGAGTACGAATGTCGA, the PBM binding z-score came to 4.6.
As for TCTCGGAGGGCACGAAGGTCAGAGCTTTCCAGAG, the PBM binding z-score was 5.15.
Turning to CCTGCTAGATCAATGGTCAGCTAAAGCAGCTCGC, the PBM binding z-score is -0.615.
GGAACGAGGGCACAGTTGATAGCATCTGTCGACG returned a PBM binding z-score of 0.453.
The result for GCGTACGGGTCAAAGGTTATAGCATGAATAGAAT reads 5.59; that for CGAACTAGGTCATTAACAGGACAGTGAATAGTAA, 1.77.
The result for ATCGAAAGGTCGGGAGGTGAGTATACAGAAAGGC reads 2.24; that for ATCGAAAGGTCGAAGGTGAGTATGCCCACCCGAA, 2.68; that for CCAGACAGGTGAGAAGGTAATTCAGCCTCGATTA, -0.16.
In the case of AGAATGACGTTATACGTAGATCAGGGAAGAAAGT, the PBM binding z-score was -0.532.
The result for AGTCAAAGTTCATCTAGTTAACGTAAGATATGCT reads 4.86; that for GCTGCTAAGTCAACTGATGGTCAGCTAAAGCTCG, -0.619.
In the case of ATATCAAGGTGATCGTGAGGTCGTTGATACTAAC, the PBM binding z-score is 3.33.
The result for ATATGTAGATTAAGGGTCATTCAGGTTGGTTCGC reads 5.22; that for TGAATGAGGTTATAAGATCACGGAACGTTGCAAA, 1.53.
The result for TCTGCTAGGTCAGTTGGACAGCTAACGAGCTGCC reads -0.155; that for CCTACTGGTCCAAAGGTCATTGATTCCAATGCTC, 4.83; that for ACAACGAGGGCACGCTGAGTTGATAGCAGAGTAG, 2.01.
Regarding ACTATTAGTTGACTTAGGGCAACGGATACGACGC, the PBM binding z-score is 0.248.
The sequence CGACCTAGGTCATCCAGGACAGTGAATACATTGA yielded a PBM binding z-score of 4.85.
The result for CCTATTTGTTGACCATAAGGGCAACCGAAGCTCG reads 1.09; that for GCGATTGGGGCATCAGCAGGTTACCATAACTTAA, 0.0705.
As to ATCACTAGGTAACCAAGTTCAGTGAATGCCGAAC, the PBM binding z-score turned out to be 3.92.
GCGACTGGGGCATCAGCACGTTACCATAACTTAA displayed a PBM binding z-score of -0.365.
ACTAGCATGCCAAGTTTGGGTCACTCAAACAAAG: the PBM binding z-score stood at 0.531.
Regarding AGAATGAGGTTCCCAAAGATCAGGGAAACGCTTG, the PBM binding z-score is -0.0526.
The result for CGTCCAAGGTCAGAGGGGTCAGTGAATGCCGAGT reads 7.48; that for TCGAGTAGATTAGTCGGGGCATTCAGCCAACATA, -0.0689.
Turning to ATCTCTAGGTAAAAAGTTCAGTGAAAGAGAGGAC, the PBM binding z-score was found to be 1.39.
In the case of ACTAGCAGGCCCAGTTTGGGTCACTCAAACAAAG, the PBM binding z-score was -0.198.
The result for CCTCGGAGGACAACAGGAGGTCAGAGATGCCAGA reads 2.29.

Values taken from the supplement of paper PMC6555819.
